The list is not random: actives were taken first. Their share in the collection is about 3.6%.
D1 antagonist: Antagonist of Human D 1 Dopamine Receptor: qHTS | actives 3.2% (n = 360,000) | activity change, negative = inhibition, % at 10 µM | HEK293 TREx D1 cells, calcium flux, dopamine EC80; active compounds read low | AID 504652, 2011; in the data active means activity change below about -30%; further: on the % scale 0 is the no-effect control and ±100 the full control effect
Target sequence (P21728 whole entry, looked up): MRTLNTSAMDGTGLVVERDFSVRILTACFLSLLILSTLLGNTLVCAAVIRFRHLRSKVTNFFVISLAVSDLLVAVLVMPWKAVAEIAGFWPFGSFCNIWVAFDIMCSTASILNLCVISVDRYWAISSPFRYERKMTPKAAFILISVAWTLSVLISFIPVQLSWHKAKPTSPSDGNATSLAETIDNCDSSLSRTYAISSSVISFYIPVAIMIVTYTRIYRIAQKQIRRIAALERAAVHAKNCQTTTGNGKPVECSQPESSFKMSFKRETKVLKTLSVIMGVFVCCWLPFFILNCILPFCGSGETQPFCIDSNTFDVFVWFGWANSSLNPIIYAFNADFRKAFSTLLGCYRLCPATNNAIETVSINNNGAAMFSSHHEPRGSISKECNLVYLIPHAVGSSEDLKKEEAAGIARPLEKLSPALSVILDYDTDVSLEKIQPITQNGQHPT
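Calcium flux readout: force-coupled, inducible Hek293 Trex D1 line, cells induced overnight at 30 C with tetracycline, dye-loaded 30–90 min at RT. Antagonism scored against EC80 dopamine challenge given 180 s after compound.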
TRHR enhancer: qHTS for Small Molecule Agonists and Allosteric Enhancers of Human TRH Receptor: Primary Screen for Enhancers; actives 0.66% (n = 360,000); Thyrotropin-releasing hormone receptor (Homo sapiens), P34981; enhancement, % at 2 µM; AID 493056, 2011; TRHR cells, fluo-8 calcium fluorescence, EC20 TRH enhancement; in the data active means enhancement above about 30%; further: 0% is about no effect
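Enhancer read-out: after compound pinning and an initial kinetic agonist-mode read, an EC20 of TRH (10 nM final) was injected and fluo-8 calcium signal (Ex 480/Em 530) followed at 1 s/cycle for 100 cycles in TRHR-expressing cells.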
D1 ag: Allosteric Agonists of the Human D1 Dopamine Receptor: qHTS. D(1A) dopamine receptor (Homo sapiens), P21728. HEK293 T-REx D1 cells, calcium flux, agonist mode. activation, % at 2 µM. actives 1% (n = 360,000). AID 504660, 2011; further: 0% is about no effect
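Inducible HEK293 T-REx D1 cells, force-coupled to calcium signalling, were plated at 4000 cells/well with tetracycline and held overnight at 30 C. After no-wash calcium dye loading, compound-evoked calcium rise over 180 s flagged agonists.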
LDHA inh: qHTS assay for inhibitors of human lactate dehydrogenase | purified LDHA, NADH/diaphorase-resazurin fluorescence; active compounds read low | activity change, % (values are at about 110 or 230 µM) | actives 0.15% (n = 480,000) | L-lactate dehydrogenase A chain (Homo sapiens), P00338; in the data active means activity change below about -30%;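 further: plate controls were DMSO wells for no effect and wells without enzyme for full effect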
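Resorufin fluorescence (ex540/em590), read at 0 and 20 min after diaphorase/resazurin addition, reports the NADH left after a 5 min room-temperature reaction of 2 nM human LDH5 with 0.06 mM NADH and 0.2 mM pyruvate.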
TRHR agonist: qHTS for Small Molecule Agonists and Allosteric Enhancers of Human TRH Receptor: Primary Screen for Agonists; TRHR cells, calcium flux fluo-8, FDSS agonist mode; activation, % at 2 µM; actives 0.18% (n = 360,000); AID 493084, 2011; Thyrotropin-releasing hormone receptor (Homo sapiens), P34981; further: 0% is about no effect
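Fluo-8-loaded TRHR cells; 10 s baseline, compound added, kinetic Ca2+ fluorescence read 1/s, agonist mode.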
D1 potentiator: Potentiators of Human D1 Dopamine Receptor: qHTS; D(1A) dopamine receptor (Homo sapiens), P21728; HEK293 TREx D1 cells, calcium flux, dopamine EC20 potentiation; potentiation, % at 10 µM; actives 0.036% (n = 360,000); in the data active means potentiation above about 30%; further: 0% is about no effect
* = called active by the depositor; . = no result given. Unless noted, no stated cut-off is given here; in the data, active means activation above about 30%; inactive means the rest.

SMILES	D1 antagonist	TRHR enhancer	D1 ag	LDHA inh	TRHR agonist	D1 potentiator
COc1ccc(C(=O)O)c(Br)c1	.	.	.	2	.	.
COc1ccc(CN2CCC(C(=O)c3ccc(F)cc3)CC2)cc1	-46*	-10	3	-2	0	-19
CNCCOc1ccccc1-c1ccccc1	-1	-2	1	-16	-1	-3
O=S(=O)(O)c1c(NS(=O)(=O)c2ccccc2)ccc2ccccc12	-36*	5	3	2	2	-7
CCOc1ccc(-n2c(CCC(=O)O)ccc2-c2ccc(Br)cc2)cc1	-7	33*	6	-3	0	1
COCc1[nH][nH]c(=O)c1C=Nc1ccc(OC(F)(F)F)cc1	-33*	-1	2	-4	0	-4
CCNC(=O)c1c(NC(=O)Cc2coc3cc(C)ccc23)sc2c1CCCC2	-2	0	5	3	0	-1
O=C(NCc1ccccc1)C12CC3CCC(CC(C3)C1)C2	.	.	.	10	.	.
CC(C)(O)C#Cc1ccc(C(=O)NCC(c2ccccc2)c2ccccc2)cc1	.	.	.	-1	.	.
COc1ccc(CN2CCN(c3ccc(F)cc3)CC2)c(OC)c1OC	-21	8	17	-1	-1	-7
Cc1cccc(NC(=S)N(CCC#N)c2ccc(F)cc2)c1	.	.	.	-13	.	.
N=c1n(Cc2ccc(Cl)cc2)c2ccccc2n1CC(O)COc1ccccc1 (stereo unspecified)	-6	6	68*	-3	1	-3
COc1ccc(C2(C)NC(=O)N(CC(=O)Nc3cccnc3Cl)C2=O)cc1 (stereo unspecified)	16	-12	17	-1	4	-1
O=C1C(=O)N(Cc2cccnc2)C(c2cccc(F)c2)/C1=C(/O)c1ccc2c(c1)OCO2 (stereo unspecified)	-62*	-4	2	-3	2	-10
COc1ccc(/C(N)=N/OC(=O)C2CCC(=O)N2S(=O)(=O)c2ccc(C)cc2)cc1 (stereo unspecified)	-32*	1	5	-4	0	-8
Cc1[nH]c2ccccc2c1CN1CCC(Cc2ccccc2)CC1	-63*	1	90*	-9	-3	1
COC(=O)c1ccc(N(CC(=O)NC2CCCC2)C(=O)CNC(=O)c2cccs2)cc1	21	4	1	-6	0	30*
Cc1cc(C)c(NC(=O)COC(=O)c2ccccc2)c(Cl)c1	.	.	.	3	.	.
COc1ccc(NC(=O)COC(=O)Cc2cccs2)cc1Cl	.	.	.	-6	.	.
O=C(Nc1ccc(Cl)cc1)NC1CCCC1Cc1ccco1 (stereo unspecified)	-25	-10	13	0	1	-8
COc1ccc(-c2cc(C(=O)Nc3c(C)nn(Cc4ccccc4C)c3C)no2)cc1OC	.	.	.	-8	.	.
CCN(CC)Cc1c(-c2ccccc2)[nH]c2ccc(C)cc2c1=O	-48*	10	0	-4	0	-13
N#Cc1ccc(-c2ccco2)nc1SCc1ccccc1	-93*	-17	1	-4	0	-12
O=C(CN1C(=O)COc2ccc(Cl)cc21)Nc1ccc(F)cc1	-34*	3	25	0	1	-6
O=C(CSc1ccc(F)cc1)Nc1ccc2c(c1)C(=O)NC2=O	-37*	5	12	0	-1	-10
SMILES	D1 antagonist	TRHR enhancer	D1 ag	LDHA inh	TRHR agonist	D1 potentiator
Cc1ccnc2nc(C(=O)NC3CCCc4ccccc43)nn12 (stereo unspecified)	-52*	1	3	-5	-1	-1
COc1ccc(C2CC(c3ccc4ccccc4c3)=NN2C(=O)CSc2ncccn2)cc1 (stereo unspecified)	-3	4	7	-3	1	0
CCN(CC)C(=O)Oc1ccc2c(=O)c(-c3ccccc3)c(C(F)(F)F)oc2c1	.	.	.	0	.	.
Cc1cc(OCC(=O)NCCCO)c2c(C)c(C)c(=O)oc2c1	.	.	.	6	.	.
Cn1cc(/C=N/n2cnc3scc(-c4ccccc4)c3c2=O)c2ccccc21	-44*	0	3	-5	1	-6
CCn1c(/C(C#N)=C/c2ccccc2Cl)nc2ccccc21	1	50*	1	-4	1	1
COc1ccc([C@H]2CC(=O)C=C(c3cc(OC)ccc3OC)C2)cc1	-35*	0	0	4	0	-3
CC(C)(C)OC(=O)Cc1nnc(-c2nc3ccccc3[nH]2)o1	-33*	-1	2	-5	2	4
CCOc1c(Cl)cc(CNCC(C)C)cc1OC	4	10	7	-1	1	3
Brc1ccccc1-c1nnc(SCc2nc3ccccc3o2)o1	.	.	.	4	.	.
COc1ccc(-n2c(O)c(/C=N/NS(=O)(=O)c3cc(C)ccc3C)c3ccccc3c2=O)cc1OC	-4	8	69*	2	72*	-3
O=C(Nc1ccc(Br)cc1)c1cc(S(=O)(=O)N2CCc3ccccc32)ccc1F	-50*	1	7	6	1	-3
CCn1c(=N)c(C(=O)NC2CCCCC2)cc2c(=O)n3cc(C)ccc3nc21	-31*	-5	2	-12	1	0
Cc1ccc(C)c(NC(=O)c2nc3ccccc3nc2N2CCOCC2)c1	.	.	.	-8	.	.
CC(=O)c1c(C)nc(C2CC2)nc1SCC(=O)NC(C)C12CC3CC(CC(C3)C1)C2 (stereo unspecified)	.	.	.	-4	.	.
CCN1CCN(CCNC(=O)C2CCCN(Cc3nc(-c4cccc(Cl)c4)oc3C)C2)CC1 (stereo unspecified)	-39*	3	1	1	0	-6
CN(C)c1ccc(/C=C/C(=O)c2cccnc2)cc1	0	6	176*	3	95*	-9
CC(C)CNc1cc(NC2CCCCC2)c2c3c(onc13)-c1ccccc1C2=O	-5	-1	1	18	0	3
c1ccc(CCNc2ncnc3c2cnn3-c2ccccc2)cc1	21	-1	-2	-2	0	-9
N#Cc1nc(-c2ccco2)oc1N1CCN(CC(=O)N2CCCCC2)CC1	.	.	.	10	.	.

Screens: PubChem BioAssay, National Center for Advancing Translational Sciences (NCATS)
